Where a name gives a salt, the structure may show the parent alone. The full ranking holds about 2,000 compounds; the median of “fractional viability relative to vehicle” is about 0.91, and the lowest 2% start at about 0.045. Many of the other results were omitted from the sample, so the lowest values are more common in it than they were.

The record followed here is the supplement of paper PMC5919970.

This assay deals with TYKNU. In words: fractional viability relative to vehicle; TYKNU is a high-grade serous ovarian cancer line; higher = less growth inhibition. The note with it: 72 h. Put shortly:
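TYKNU control cells or lentiCRISPRv2 knockout derivatives were plated at 500 cells per well in duplicate into drug-stamped 384-well plates holding a ~2100-compound library at 2 or 10 μM. Culture was in RPMI 1640 with 10% FBS at 37 °C in 5% CO2, with 72 h of drug treatment. Viability was measured by Cell Titer Glo luminescence, and the averaged duplicate treatment wells were normalised to duplicate control wells at the same plate position.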

Where [1] appears, read: 2uM, genotype: DNM1L knockout (sgDNM1L #1).
Setting [2] is: 2uM, genotype: sgCTRLA1 (non-targeting control).
The mark [3] stands for this setting: 10uM, genotype: DNM1L knockout (sgDNM1L #1).
The mark [4] stands for this setting: 10uM, genotype: sgCTRLA1 (non-targeting control).

For the molecule `Cc1cccc(C(C)c2c[nH]cn2)c1C` (stereo not drawn) [Medetomidine HCl], the fractional viability is 1.09 under setting [1], 1.09 under setting [2], 0.755 under setting [3] and 1.03 under setting [4].

`O=[N+]([O-])c1ncc[nH]1` [Azomycin]: the fractional viability worked out at 0.753 under setting [1], 1.09 under setting [2], 0.757 under setting [3] and 0.975 under setting [4].

As to `CC[C@H](C)[C@@H]([C@@H](CC(=O)N1CCC[C@H]1[C@H](OC)[C@@H](C)C(=O)N[C@H](C)[C@@H](O)c1ccccc1)OC)N(C)C(=O)[C@@H](NC(=O)[C@@H](NC)C(C)C)C(C)C` [Monomethyl auristatin E (MMAE)], the fractional viability under setting [1] came to 0.0977, the fractional viability under setting [2] is 0.0889, the fractional viability under setting [3] came out at 0.0769 and the fractional viability under setting [4] turned out to be 0.0612.

As to `Cc1cccc([C@H](C)c2c[nH]cn2)c1C` [Dexmedetomidine], the fractional viability amounted to 1.06 under setting [1], 1.23 under setting [2], 0.8 under setting [3] and 1.05 under setting [4].

Regarding `CCCCCCCCCCCCCCCC[n+]1ccccc1` [Cetylpyridinium Chloride], the fractional viability was determined as 0.216 under setting [1], 0.196 under setting [2], 0.0152 under setting [3] and 0.0105 under setting [4].

On to `Cc1ccccc1-n1c(Cn2ncc3c(N)ncnc32)nc2cccc(C)c2c1=O`, for which the fractional viability is, setting by setting: under setting [1], 0.87; under setting [2], 1.14; under setting [3], 0.731; under setting [4], 1.15.

Regarding `CCc1c(C(=O)C(N)=O)c2c(OCC(=O)O)cccc2n1Cc1ccccc1`, the fractional viability is, setting by setting: under setting [1], 1.09; under setting [2], 1.02; under setting [3], 0.94; under setting [4], 0.973.

Regarding `Cn1cc(C2=C(c3cn(C4CCN(Cc5ccccn5)CC4)c4ccccc34)C(=O)NC2=O)c2ccccc21`, the fractional viability runs as follows: under setting [1], 0.952; under setting [2], 0.961; under setting [3], 0.948; under setting [4], 0.916.

For the molecule `Cc1cc(C(C#N)c2ccc(Cl)cc2)c(Cl)cc1NC(=O)c1cc(I)cc(I)c1O` (stereo not drawn) [Closantel], the fractional viability is, setting by setting: under setting [1], 1.13; under setting [2], 1.17; under setting [3], 0.948; under setting [4], 1.1.

With `Cc1cc(C(C#N)c2ccc(Cl)cc2)c(Cl)cc1NC(=O)c1cc(I)cc(I)c1O` (stereo not drawn) [Closantel Sodium], the fractional viability is 0.98 under setting [1], 1.19 under setting [2], 0.879 under setting [3] and 0.97 under setting [4].

As to `COc1ccc(C[C@H]2NC[C@H](O)[C@H]2OC(C)=O)cc1` [Anisomycin], the fractional viability by setting is: under setting [1], 0.109; under setting [2], 0.0785; under setting [3], 0.118; under setting [4], 0.0319.

On to `COc1cc(C)[nH]c(=O)c1CNC(=O)c1c(C)n([C@H](C)C2CCOCC2)c2ccccc12`, for which the fractional viability by setting is: under setting [1], 0.85; under setting [2], 0.972; under setting [3], 0.755; under setting [4], 0.698.

With `CCc1cc2c(s1)-n1c(C)nnc1CN=C2c1ccccc1Cl` [Etizolam], the fractional viability by setting is: under setting [1], 0.778; under setting [2], 1; under setting [3], 0.707; under setting [4], 0.96.

For `CC(C)(C)[C@]1(O)CC2OC(=O)CC23C(=O)OC2OC(=O)[C@H](O)C231` (stereo partly drawn) [Bilobalide], the fractional viability is, setting by setting: under setting [1], 0.854; under setting [2], 1.09; under setting [3], 0.975; under setting [4], 1.11.

In the case of `O=C1CCC[C@@H]2[C@H]3CCCN4CCC[C@@H](CN12)[C@@H]34` [(+)-Matrine], the fractional viability under setting [1] came out at 0.865, the fractional viability under setting [2] was 1.03, the fractional viability under setting [3] is 0.795 and the fractional viability under setting [4] amounted to 1.

Turning to `COc1cc([C@@H]2c3cc4c(cc3[C@H](O)[C@H]3COC(=O)[C@@H]23)OCO4)cc(OC)c1OC` [Picropodophyllin (PPP)], the fractional viability is, setting by setting: under setting [1], 0.139; under setting [2], 0.142; under setting [3], 0.121; under setting [4], 0.0713.

Consider `O=C(NCC1CCOCC1)c1cnc(Nc2ccc(Cl)cc2Cl)nc1C(F)(F)F`, for which the fractional viability worked out at 1.03 under setting [1], 1.32 under setting [2], 0.768 under setting [3] and 1.19 under setting [4].
